Results as given in PubChem BioAssay (NCATS).
Records with an inconclusive call do not appear. The source made the active and inactive calls. The call rests on the fitted dose curve; in most records, active means well fitted curve in the direction sought with a large enough effect; inconclusive means small, poorly fitted or top-dose-only effect, or another doubt; inactive means no such curve, though single readings can be large; an effect the other way counts as inactive or inconclusive. Starred links: 1 amine or outer side, 2 acyl side, 3 side chain; linkers in the order of their positions; H or OH if unused. Positions of bridges follow the written chain, without caps; N, C: chain ends. Non-standard residues stand in square brackets, D forms with d. Residues, ends and D or L forms follow the SMILES beside them. Chains are numbered I, II in the order given. Actinocin(9to1) = Cc1c2oc3c(C)ccc(C(=O)[*:1])c3nc-2c(C(=O)[*:2])c(N)c1=O; NMeV = CN[CH](C(=O)O)C(C)C; Sar = CNCC(=O)O

Assays:
[1] = Quantitative High-Throughput drug screen in 47 multiple myeloma cell lines against the NCATS MIPE library collection: Karpas417_ECACC cell viability assay (AID 1918961); details: Karpas417 myeloma viability, CellTiter-Glo ATP luminescence, 48 h; viability (% of DMSO): at 45.8 µM (top of the series)
How it was run: (§1)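 Approved and investigational drugs from MIPE 4.0 were added by pin tool to 500 cells per well. After 48 hours at 37C, ATP-based CellTiter-Glo luminescence indicated remaining viability.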

[2] = Quantitative High-Throughput drug screen in 47 multiple myeloma cell lines against the NCATS MIPE library collection: KHM11_PLB cell viability assay (AID 1918962); further: nearly all actives have a fitted effect of over 35% in size
How it was run: (§2)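 Viability readout: CellTiter-Glo luminescence following 5 min room-temperature incubation with reagent. Prior exposure: 48 h, 37C, humidified 5% CO2, 500 cells per well.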

[3] = Quantitative High-Throughput drug screen in 47 multiple myeloma cell lines against the NCATS MIPE library collection: JIM3_ECACC cell viability assay (AID 1918963; further: nearly all actives have a fitted effect of over 35% in size)
How it was run: as §2

[4] = Quantitative High-Throughput drug screen in 47 multiple myeloma cell lines against the NCATS MIPE library collection: JIM1_ECACC cell viability assay (AID 1918964)
How it was run: (§3)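 Steps: seed 500 cells per well; pin-transfer MIPE 4.0 library; incubate 48 h at 37C, 5% CO2, humidified; add CellTiter-Glo, 5 min room temperature; read luminescence.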

[5] = Quantitative High-Throughput drug screen in 47 multiple myeloma cell lines against the NCATS MIPE library collection: INA6_PLB cell viability assay (AID 1918965; further: nearly all actives have a fitted effect of over 55% in size)
How it was run: as §1

[6] = Quantitative High-Throughput drug screen in 47 multiple myeloma cell lines against the NCATS MIPE library collection: H1112_PLB cell viability assay (AID 1918967; further: nearly all actives have a fitted effect of over 30% in size)
How it was run: as §3

[7] = Quantitative High-Throughput drug screen in 47 multiple myeloma cell lines against the NCATS MIPE library collection: KMS27_JCRB cell viability assay (AID 1918970); details: KMS27 myeloma cells, CellTiter-Glo ATP viability, 48 h; viability (% of DMSO): at 45.8 µM (top of the series); further: nearly all actives have a fitted effect of over 30% in size
How it was run: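 ATP-based viability (CellTiter-Glo luminescence) is measured in cells treated 48 h with approved and investigational drugs at 37 °C. Controls are DMSO-only wells for full viability and media-only wells for none.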

[8] = Quantitative High-Throughput drug screen in 47 multiple myeloma cell lines against the NCATS MIPE library collection: KMS12BM_JCRB cell viability assay (AID 1918971); further: nearly all actives have a fitted effect of over 35% in size
How it was run: as §3

[9] = Quantitative High-Throughput drug screen in 47 multiple myeloma cell lines against the NCATS MIPE library collection: KMS12PE_JCRB cell viability assay (AID 1918972); further: nearly all actives have a fitted effect of over 30% in size
How it was run: as §1

[10] = Quantitative High-Throughput drug screen in 47 multiple myeloma cell lines against the NCATS MIPE library collection: KMS26_JCRB cell viability assay (AID 1918975); further: nearly all actives have a fitted effect of over 45% in size
How it was run: as §3

[11] = Quantitative High-Throughput drug screen in 47 multiple myeloma cell lines against the NCATS MIPE library collection: MMM1_PLB cell viability assay (AID 1918976); further: nearly all actives have a fitted effect of over 35% in size
How it was run: (§4)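 MIPE 4.0 approved/investigational drugs; 500 cells/well; 48 h 37 °C humidified 5% CO2; CTG luminescence readout; DMSO = 100%, media = 0% viability.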

[12] = Quantitative High-Throughput drug screen in 47 multiple myeloma cell lines against the NCATS MIPE library collection: MOLP8_DSMZ cell viability assay (AID 1918977); further: nearly all actives have a fitted effect of over 45% in size
How it was run: as §4

[13] = Quantitative High-Throughput drug screen in 47 multiple myeloma cell lines against the NCATS MIPE library collection: NCIH929_DSMZ cell viability assay (AID 1918978); further: nearly all actives have a fitted effect of over 35% in size
How it was run: as §4

[14] = Quantitative High-Throughput drug screen in 47 multiple myeloma cell lines against the NCATS MIPE library collection: OCIMY1_PLB cell viability assay (AID 1918979); further: nearly all actives have a fitted effect of over 35% in size
How it was run: as §4

[15] = Quantitative High-Throughput drug screen in 47 multiple myeloma cell lines against the NCATS MIPE library collection: MM1R_ATCC cell viability assay (AID 1918981); further: nearly all actives have a fitted effect of over 35% in size
How it was run: as §4

[16] = Quantitative High-Throughput drug screen in 47 multiple myeloma cell lines against the NCATS MIPE library collection: Karpas25_ECACC cell viability assay (AID 1918968; further: nearly all actives have a fitted effect of over 35% in size)
How it was run: as §3

[17] = Quantitative High-Throughput drug screen in 47 multiple myeloma cell lines against the NCATS MIPE library collection: KMS21BM_JCRB cell viability assay (AID 1918974); details: ATP luminescence, 48 h; viability: at 45.8 µM (top of the series)
How it was run: as §3

[18] = Quantitative High-Throughput drug screen in 47 multiple myeloma cell lines against the NCATS MIPE library collection: MM1S_ATCC cell viability assay (AID 1918980); further: nearly all actives have a fitted effect of over 45% in size
How it was run: as §4

[19] = Quantitative High-Throughput drug screen in 47 multiple myeloma cell lines against the NCATS MIPE library collection: JJN3_DSMZ cell viability assay (AID 1918966; further: nearly all actives have a fitted effect of over 50% in size)
How it was run: as §3

[20] = Quantitative High-Throughput drug screen in 47 multiple myeloma cell lines against the NCATS MIPE library collection: KMS20_JCRB cell viability assay (AID 1918973); further: nearly all actives have a fitted effect of over 45% in size
How it was run: as §3
Potency means the concentration at half of the fitted maximal effect.

Row | SMILES | Potency [1] | Potency [2] | Potency [3] | Potency [4] | Potency [5] | Potency [6] | Potency [7] | Potency [8] | Potency [9] | Potency [10] | Potency [11] | Potency [12] | Potency [13] | Potency [14] | Potency [15] | Potency [16] | Potency [17] | Potency [18] | Potency [19] | Potency [20]
1 | C#C[C@]1(O)CC[C@@H]2[C@@H]3CCC4=CC(=O)CC[C@@H]4[C@H]3CC[C@@]21CC | inactive | inactive | inactive | inactive | inactive | inactive | inactive | 1.48 µM (active) | inactive | inactive | 9.35 µM (active) | 23.5 µM (active) | inactive | inactive | inactive | – | – | – | – | –
2 | Cn1cc(C=CC(=O)c2cccc(F)c2)cc1C=CC(=O)NO | 13.2 µM (active) | inactive | – | – | 8.33 µM (active) | – | 14.8 µM (active) | – | 14.8 µM (active) | – | – | 16.6 µM (active) | 20.9 µM (active) | – | 16.6 µM (active) | 8.33 µM (active) | 4.69 µM (active) | 14.8 µM (active) | – | –
3 | COc1ccc(C=Cc2cc(OC)c(OC)c(OC)c2)cc1NC(=O)[C@H](N)CO | 0.59 µM (active) | inactive | – | – | 0.001 µM (active) | – | – | 0.0166 µM (active) | 0.0118 µM (active) | 0.0332 µM (active) | – | 0.0662 µM (active) | 0.0059 µM (active) | – | – | 0.001 µM (active) | – | 0.0209 µM (active) | 0.0235 µM (active) | –
4 | Cc1c2oc3c(C)ccc(C(=O)NC4C(=O)NC(C(C)C)C(=O)N5CCCC5C(=O)N(C)CC(=O)N(C)C(C(C)C)C(=O)OC4C)c3nc-2c(C(=O)NC2C(=O)NC(C(C)C)C(=O)N3CCCC3C(=O)N(C)CC(=O)N(C)C(C(C)C)C(=O)OC2C)c(N)c1=O (stereo not drawn) (I: TVP[Sar][NMeV] / II: TVP[Sar][NMeV]; ester I:1-I:C, II:1-II:C; linker I:N-II:N via Actinocin(9to1); configuration not given here) | inactive | inactive | inactive | inactive | inactive | inactive | inactive | inactive | inactive | inactive | inactive | inactive | inactive | inactive | inactive | inactive | inactive | inactive | inactive | inactive
5 | CC(C=CC1=C(C)CCCC1(C)C)=CC=CC(C)=CC(=O)Nc1ccc(O)cc1 | 4.29 µM (active) | 17.1 µM (active) | 5.4 µM (active) | – | 13.6 µM (active) | 19.1 µM (active) | – | 17.1 µM (active) | 3.82 µM (active) | 19.1 µM (active) | 21.5 µM (active) | – | – | 21.5 µM (active) | – | 12.1 µM (active) | – | 48.1 µM (active) | 21.5 µM (active) | 15.2 µM (active)
6 | Cn1cc(-c2cnn3c(N)c(Br)c([C@H]4CCCNC4)nc23)cn1 | 0.132 µM (active) | 0.526 µM (active) | 1.87 µM (active) | 0.118 µM (active) | 0.662 µM (active) | 2.64 µM (active) | 1.48 µM (active) | 2.96 µM (active) | 3.72 µM (active) | 8.33 µM (active) | 0.662 µM (active) | 0.833 µM (active) | 0.833 µM (active) | – | 0.209 µM (active) | 0.662 µM (active) | 0.833 µM (active) | 0.332 µM (active) | 0.59 µM (active) | 1.48 µM (active)
7 | Cc1ccc2nc(NCCN)c3ncc(C)n3c2c1 | 8.33 µM (active) | 2.64 µM (active) | 8.33 µM (active) | 3.32 µM (active) | 5.9 µM (active) | 4.69 µM (active) | 6.62 µM (active) | 3.72 µM (active) | 9.35 µM (active) | – | 2.64 µM (active) | 4.18 µM (active) | – | 14.8 µM (active) | 3.32 µM (active) | 9.35 µM (active) | – | 1.66 µM (active) | 1.66 µM (active) | 6.62 µM (active)
8 | COc1ccc([C@@H]2CNC(=O)C2)cc1OC1CCCC1 | inactive | 10.5 µM (active) | – | – | 9.35 µM (active) | 2.96 µM (active) | 26.4 µM (active) | inactive | – | – | – | – | – | inactive | – | 3.32 µM (active) | – | 0.743 µM (active) | inactive | 3.72 µM (active)
9 | COc1cc(OC)cc(-c2ccc3ncc4ccc(=O)n(-c5ccc(N6CCNCC6)c(C(F)(F)F)c5)c4c3c2)c1 | 2.35 µM (active) | 5.9 µM (active) | 10.5 µM (active) | 3.72 µM (active) | 3.72 µM (active) | 2.09 µM (active) | 1.66 µM (active) | 5.26 µM (active) | 3.72 µM (active) | 5.9 µM (active) | 7.43 µM (active) | 4.18 µM (active) | 3.72 µM (active) | 14.8 µM (active) | 4.69 µM (active) | 2.96 µM (active) | 5.26 µM (active) | 3.32 µM (active) | 5.9 µM (active) | 4.18 µM (active)
